This passage reports survival results from PubChem BioAssay AID463173 (ICCB-Longwood Screening Facility, Harvard Medical School, 2010).

The campaign covered roughly 52,000 compounds. About 1,700 (3.3%) were called active. Cut-off read from the data, not from the text of the source: active = survival mostly below about 52% (no sharp cut-off); inactive = mostly above about 56%. The sample as a whole holds a higher share of actives than the screen did.

The subject of the assay is Wild type. As to the kind of experiment: S. aureus survival, RN4220 and DeltatarO strains – OD600, teichoic acid synthesis inhibitors, primary screen (AID 463173). The conditions noted are these: S. aureus RN4220 wild type/DeltatarO growth, OD600, 18 h, hits give low values, screened at 18.75 µg/mL (by protocol).
In the case of `CCn1cc(C(=O)O)c(=O)c2cc(F)c(N3CCN(C(=O)c4ccccc4F)CC3)cc21`, the survival was 54% (inactive).
The figure for `CCc1nnc(NC(=O)c2nc(S(=O)(=O)Cc3ccc(C)cc3)ncc2Cl)s1` is 57% (inactive); for `CCN(C(=O)Cn1nc(Cc2ccncc2)c2ccccc2c1=O)c1ccc(OC)cc1` it is 74% (inactive); for `CCCCNC(=O)C1CCN(c2nc3ccccc3nc2C(F)(F)F)CC1` it is 82% (inactive).
The figure for `COc1ccc(OC)c(S(=O)(=O)NCCc2csc(-c3cccc(F)c3)n2)c1` is 135% (inactive).
The figure for `Cc1oc2ncn(CC(C)C)c(=O)c2c1C(=O)NCCCN1CCCCC1` is 73% (inactive).
As to `CCCn1c(CNC(=O)c2ccc(F)cc2)nc2ccccc21`, the survival was 69% (inactive).
With `O=C(Nc1ccc2[nH]c(=O)c(=O)[nH]c2c1)c1cccc(F)c1`, the survival is 140% (inactive).
Then `Cc1cccc2sc(N3CCN(C(=O)CS(=O)(=O)c4ccc(F)cc4)CC3)nc12`, with 73% (inactive); and `CC(NC(=O)C(=O)Nc1c2c(nn1-c1ccc(F)cc1)CSC2)c1ccccc1` (configuration not stated), with -4% (active); and `Cc1oc2ncnc(N3CCOCC3)c2c1C(=O)NCc1ccc(Cl)cc1`, with 73% (inactive).
On to `Cc1ccccc1C(=O)Nc1ccc(OCc2cc(=O)n3cccc(C)c3n2)cc1`, for which the survival is 72% (inactive).
The figure for `O=C(NCc1ccccc1)N(Cc1cccnc1)Cc1cc2cc3c(cc2[nH]c1=O)OCCO3` is 102% (inactive); for `Nc1ccc2nc(CCc3ccccc3)[nH]c2c1` it is 106% (inactive); for `CN(C)c1ccc(/C=C(\C#N)c2nc(-c3ccc(Cl)c(Cl)c3)cs2)cc1` it is 89% (inactive).
The figure for `N#CC1=C(N)SC(N)=C(C#N)C1c1cc2c(cc1Cl)OCO2` is 112% (inactive).
With `Cc1ccc(NC(=O)CCNS(=O)(=O)c2ccc3c(c2)CCCC(=O)N3)cc1`, the survival was 73% (inactive).
The figure for `Cc1cccc(NC(=O)c2c(NC(=O)C(F)(F)F)sc3c2CCCCC3)c1` is -3% (active); for `Cc1ccc(Nc2c(-c3ccc(C)cc3)nc3ccc(C)cn23)cc1` it is 121% (inactive); for `O=C(NCc1ccc2c(c1)OCO2)C1CCN(c2ccc(S(=O)(=O)N3CCCC3)cc2)CC1` it is 101% (inactive).
Then `O=C(NCc1ccco1)c1ccc(COCC(F)(F)C(F)F)cc1`, with 98% (inactive); and `O=C(CCc1ccccc1)NC1CC(=O)N(c2ccccc2)C1` (configuration not stated), with 78% (inactive); and `CCN(CC)S(=O)(=O)c1ccc(S(=O)(=O)NCc2ccc3c(c2)OCO3)cc1`, with 108% (inactive).
Then `CCN(C(=O)C(NS(=O)(=O)c1cccc2nsnc12)c1ccccc1)c1ccccc1` (configuration not stated), with 117% (inactive); and `Cc1ccc2nc(N3CCN(c4cccc(Cl)c4)CC3)c(-n3nc(C)cc3C)nc2c1`, with 3% (active).
Turning to `Cc1nc2c(-c3ccccc3)c(C)[nH]n2c(=O)c1Cc1ccc(Br)cc1`, the survival is -5% (active).
The figure for `CC(C)(C)NC(=O)CCSc1nc(-c2ccc3c(c2)OCO3)cc(C(F)(F)F)n1` is 4% (active).
Then `CCNC(=O)c1c(C)oc2ncn(C)c(=O)c12`, with 119% (inactive); and `COc1ccccc1CCNC(=O)C1CCN(c2nc3ccccc3nc2C(F)(F)F)CC1`, with 121% (inactive).
Then `Cc1ccc(C(=O)ON=C2CCN(C)CC2)cc1`, with 108% (inactive); and `O=C(O)CCNc1ccc(Cl)cn1`, with 86% (inactive).
With `Cc1ccc(C(c2sc3nc(-c4ccco4)nn3c2O)N2CCC3(CC2)OCCO3)cc1` (configuration not stated), the survival is 70% (inactive).
The figure for `Cc1coc2c(C)c3oc(=O)c(CC(=O)NCCc4ccc(Cl)cc4)c(C)c3cc12` is 99% (inactive); for `COc1ccc(C(=O)N2CCC(c3ccncc3)CC2)cc1OC` it is -6% (active).
The figure for `COc1ccc(-n2c(=O)c3sc4ccccc4c3n(Cc3ccccc3)c2=O)cc1` is 81% (inactive); for `COc1ccc(NC(=O)c2ccco2)cc1NC(=O)COc1cc(C)ccc1C(C)C` it is 85% (inactive).
The figure for `CN(C)c1ccc(CNC(=O)CCC(=O)N2Cc3ccccc3Oc3ncccc32)cc1` is 77% (inactive); for `Cc1ccc(NC(=O)CCc2nnc3n(C)c(=O)c4sccc4n23)cc1C` it is 72% (inactive); for `Fc1cccc(Cl)c1Cn1c(-c2cccs2)nc2ccccc21` it is 26% (active).
For `COc1ccc(CNC(=O)c2cc(=O)[nH]c3ccc(S(=O)(=O)N4CCCC4)cc23)c(OC)c1`, the survival is 60% (inactive).
Then `CC(C)(C)OC(=O)N1CCC(c2c(C(=O)NC3CCN(Cc4ccccc4)CC3)cnn2-c2cccc(F)c2)CC1`, with 76% (inactive); and `Cc1ccc(-c2noc(CN(C(=O)COc3cc(C)cc(C)c3C)C(C)C)n2)cc1`, with 1% (active).
Then `Cc1cccc(CNC(=O)c2ccc3oc(=O)n(Cc4ccccc4)c3c2)c1`, with 60% (inactive); and `CCS(=O)(=O)c1nnnn1-c1ccccc1`, with 1% (active).
Then `Cc1ccc(-c2nnc(Nc3ccc(Br)cc3)c3ccccc23)cc1S(=O)(=O)N1CCCCC1`, with 89% (inactive).
As for `CCC(=O)N1c2ccccc2C(C)(c2ccccc2)CC1(C)C` (configuration not stated), the survival is -3% (active).
Then `CCOc1ccc(-n2c(SCC(=O)N3CCCCC3)nc3c([nH]c4ccccc43)c2=O)cc1`, with 94% (inactive).
Consider `COc1cc(NC(=O)CC2C(=O)N(c3cccc(C)c3)C(=O)N2Cc2cccs2)cc(OC)c1` (configuration not stated), for which the survival is 53% (inactive).
Then `Cc1ccc(CNC(=O)C(C(C)C)N2Cc3ccccc3C2=O)cc1` (configuration not stated), with 80% (inactive); and `COc1nnc(-c2ccc(N3CCCCC3)c(NC(=O)c3ccccc3Cl)c2)c2ccccc12`, with -7% (active); and `Cc1cc(C)cc(NC(=O)c2cc(C)nc3c2c(C)nn3-c2ccccc2)c1`, with -6% (active).
The figure for `COc1ccc(-c2nc3sc(CCNC(=O)C(=O)Nc4cc(C)cc(C)c4)c(C)n3n2)cc1` is 89% (inactive); for `COc1ccc2c(c1)c1c(c(=O)n(Cc3ccccc3)c(=O)n1CC(=O)Nc1ccc(C)cc1C)n2C` it is -4% (active); for `Nc1nn(-c2ccccc2)nc1C(=O)OCc1ccccc1` it is 85% (inactive).
The figure for `Cc1cccc2sc(N(Cc3cccnc3)C(=O)CCS(=O)(=O)c3ccccc3)nc12` is 82% (inactive).
Regarding `CCCCN(CCCC)C(=O)c1cc2c(=O)n3cccc(C)c3nc2s1`, the survival was -2% (active).
Take `COC(=O)c1scc(-c2ccccc2)c1S(=O)(=O)Nc1cccc(C)c1C`: the survival is 100% (inactive).
On to `COCCNc1c(-c2ccc(N)cc2)nc2ccc(C)cn12`, for which the survival is 101% (inactive).
As for `CCOc1ccc(NC2SC(=O)N(Cc3ccccc3)C2=O)cc1` (configuration not stated), the survival was 72% (inactive).
Then `COc1ccc(NC(=O)C2CCN(C(=O)c3sc4nc[nH]c(=O)c4c3C)CC2)cc1Cl`, with 85% (inactive); and `O=S(=O)(Nc1ccc(-c2ccc(N3CCCCC3)nn2)cc1)c1ccc(OC(F)(F)F)cc1`, with 72% (inactive).
The figure for `CCOC(=O)CN(Cc1ccccc1)C(C(=O)NC1CCCCC1)c1ccc(OC)cc1` (configuration not stated) is 20% (inactive); for `CCOC(=O)c1c(NC(=O)c2cc(OCC)c(OCC)c(OCC)c2)sc2c1CCCCC2` it is 83% (inactive).
For `Nc1nn(-c2ccccc2)nc1C(=O)OCc1c(F)cccc1Cl`, the survival was 61% (inactive).
The figure for `Cc1ccc(C(C)C)c(OCCn2cc(C(=O)c3ccco3)c3ccccc32)c1` is 30% (inactive); for `COc1ccccc1NC(=O)c1sc2nc(C)c(C(=O)Nc3ccc(C)cc3C)c(-c3ccccc3Cl)c2c1N` it is 139% (inactive).
Consider `COc1cccc(NC(=O)CSc2nnc(-c3cccc(OC)c3)o2)c1`, for which the survival is 90% (inactive).
The figure for `COC(=O)c1sc(-c2ccccc2)cc1NC(=O)Nc1ccccc1Cl` is 5% (active).
Then `CC1CCN(C(=O)c2cc(-c3ccc(Cl)cc3)on2)CC1`, with 85% (inactive).
The figure for `Cc1cc(OC(=O)c2cc(-c3ccc4c(c3)OCCO4)on2)ccc1Cl` is -6% (active).
For the molecule `CCc1ccccc1Nc1nc2ccccc2n2cnnc12`, the survival was 147% (inactive).
For the molecule `COc1ccc(-c2cn3c(n2)sc2cc(C(=O)NC4CCCc5ccccc54)ccc23)cc1` (configuration not stated), the survival is 78% (inactive).
Then `Cc1ccc(N2CCN(C(=O)C3CCN(c4ncnc5c4nc4n5CCCCC4)CC3)CC2)c(C)c1`, with 55% (inactive).
Then `CCCCC1CCC(C(=O)N2CC(=O)Nc3ccc(Cl)cc3C2c2ccc(F)cc2)CC1` (configuration not stated), with 71% (inactive); and `CCCCn1c(NCc2ccc(N(C)C)cc2)nc2ccccc21`, with 70% (inactive); and `Cc1ccc(CN2CCCN(CC(=O)Nc3ccc(C)cc3C)S2(=O)=O)cc1`, with 85% (inactive).
The figure for `COc1cccc(CC(=O)Nc2ccc(-c3nc4ccccc4s3)cc2Cl)c1` is 73% (inactive).
Turning to `Cc1cccc(C)c1NC(=O)CSc1nc2ncccc2o1`, the survival was 63% (inactive).
Then `CC(=O)Nc1ccc(NS(=O)(=O)c2c(C(=O)N3CCCCCC3)c(C)n(C)c2C)cc1`, with 65% (inactive); and `CC(=O)Nc1ccc(NC(=O)Cn2c(=O)ccc3cc(S(=O)(=O)N4CCC(C)CC4)ccc32)cc1`, with 91% (inactive).
The figure for `CCN(CC)CCNC(=O)c1ccc2c(c1)sc1nc(-c3ccc(F)cc3)cn12` is 27% (inactive); for `CCOCN(C(=O)Cn1c(C(C)O)nc2ccccc21)c1c(C)cccc1CC` (configuration not stated) it is 117% (inactive); for `CCN(Cc1ccccc1)C(=O)c1cc2c(s1)-c1c(C)cccc1OC2` it is 71% (inactive).
Then `Cn1c(C(C(=O)NCC2CCCO2)N(C(=O)Cn2nnc3ccccc32)c2ccc3c(c2)OCO3)nc2ccccc21` (configuration not stated), with 111% (inactive); and `CC(C)(C)c1ccc(C(=O)NC2CCNCC2)cc1`, with 108% (inactive); and `CCC1=Nc2cc(C(=O)NCCN(CC)CC)ccc2Sc2ccccc21`, with 93% (inactive).
With `COc1ccc(S(=O)(=O)c2cnc3ccc(Cl)cc3c2N2CCCCC2C)cc1` (configuration not stated), the survival was 23% (inactive).
The figure for `O=S(=O)(c1ccc(Cl)cc1)c1nc(-c2ccccc2Br)oc1NCc1ccccc1` is 96% (inactive); for `Cn1c(C=Nc2ccc(Cl)cc2)nc2ccccc21` it is 111% (inactive); for `CCc1ccc(N2C(=O)CSC23C(=O)N(Cc2ccc(C)cc2)c2ccccc23)cc1` (configuration not stated) it is 66% (inactive).
Then `COc1ccc(C)cc1NS(=O)(=O)c1c(C(=O)N2CCC(C)CC2)c(C)n(C)c1C`, with 85% (inactive).
The figure for `COc1ccccc1NC(=O)c1cc2c(C)nn(-c3ccccc3)c2s1` is 1% (active).
Turning to `Cn1ncc2c(N3CCN(c4ccccc4Cl)CC3)ncnc21`, the survival is 127% (inactive).
With `CCN1CCN(CCCNC(=O)c2ccc3c(c2)sc2nc(-c4ccc(OC)cc4)cn23)CC1`, the survival was 82% (inactive).
On to `CCOc1ccc(C(=O)Nc2ccc(OCc3cc(=O)n4cccc(C)c4n3)cc2)cc1`, for which the survival is 14% (active).
Then `O=C(NCc1ccccc1)c1cc2ccc3cccnc3c2[nH]1`, with 73% (inactive); and `COC(=O)c1ccc(Nc2ncnc3c2cnn3C)cc1`, with 81% (inactive).
